ROMK mod – human ROMK K+ channel modulation, primary screen; B-score at 10 µM; 130,000 tested, 2% active; P48048; Tet-inducible ROMK, thallium flux fluorescence; actives lie on both sides; AID 1918;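 active means signal ratio slope over the read window, or its plate-corrected B-score, at least 3 SD from the plate mean, either direction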;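 further: B-score of the F/F0 ratio slope over 7 to 12 s after thallium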
Target sequence (P48048 whole entry, looked up): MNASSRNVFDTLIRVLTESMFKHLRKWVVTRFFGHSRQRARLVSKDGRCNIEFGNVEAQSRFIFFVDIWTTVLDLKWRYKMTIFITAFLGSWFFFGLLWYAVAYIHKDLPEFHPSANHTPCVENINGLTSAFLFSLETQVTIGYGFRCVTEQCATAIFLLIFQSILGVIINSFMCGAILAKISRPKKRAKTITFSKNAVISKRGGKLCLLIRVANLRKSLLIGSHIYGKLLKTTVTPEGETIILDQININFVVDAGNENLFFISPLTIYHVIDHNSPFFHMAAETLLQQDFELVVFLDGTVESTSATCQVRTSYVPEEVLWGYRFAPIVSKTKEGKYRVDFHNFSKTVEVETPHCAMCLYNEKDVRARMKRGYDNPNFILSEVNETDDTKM
Calpain2 inh – calpain II (pig) inhibition. purified calpain II, fluorogenic peptide substrate, 30 min. inhibition, % at 16 µM. 220,000 tested, 0.37% active. AID 1236;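 active means inhibition above about 50%, limit read from the data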
HMGR II inh – blocks class II HMG-CoA reductase of Enterococcus faecalis. purified E. faecalis HMGR, NADPH absorbance 340 nm kinetic. inhibition, % at 10 µM. 190,000 tested, 0.41% active;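 active means inhibition above a set limit, the median over all tested compounds plus 3 SD, cut at about 9.5% in these data; inconclusive means no clear call, values can overlap the other calls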;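 further: enzyme runs in reverse so mevalonate oxidation gives rising NADPH absorbance; 0% = complete reaction with DMSO and 100% = background rate lacking mevalonate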
HSV augment – HSV replication enhancement; HSV replication augmentation in cells, fold increase; maximum fold increase; 220,000 tested, 0.005% active; AID 1956; in the data active means maximum fold increase above about 1.5; inconclusive means no clear call, values can overlap the other calls; tested in PC3 cells
Arbovirus inh – antivirals against arbovirus infection | arbovirus infection cell-based antiviral screen | inhibition, % at 10 µM | 200,000 tested, 0.37% active; in the data active means inhibition above about 30%
ROMK hit retest – retested hit modulating human ROMK potassium channel; shares compounds with ROMK mod; ROMK thallium flux, fluorescence ratio; hits give low values; normalized thallium flux (F/F0 slope) at 10 µM; 3,000 tested, 54% active; AID 1917;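 active means Flux at 10 µM at least 3 SD below or above vehicle control mean in one or both replicates; inconclusive means no clear call, values can overlap the other calls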
Numbers without * were called inactive; i = inactive; ? = inconclusive; · = no result given; ! = not confirmed by another sample. The list is not random: actives were taken first. Their share in the collection is about 2.1%.

SMILES	ROMK mod	Calpain2 inh	HMGR II inh	HSV augment	Arbovirus inh	ROMK hit retest
CCc1cccc(CC)c1NC(=S)NCc1nc2ccccc2[nH]1	-0.41	0	4	i	-2	·
Cc1cc([N+](=O)[O-])ccc1NC(=O)C[n+]1ccc(N(C)C)cc1	·	8	-4	i	6	·
Cc1ccc(NC(=O)c2sc(N)nc2-c2ccc([N+](=O)[O-])cc2)c(C)c1	·	19	·	i	·	·
N#Cc1ncc(Cl)c2ccccc12	·	27	·	i	·	·
COc1ccc2nc(NC(=O)C3CCN(S(=O)(=O)c4cnc[nH]4)CC3)sc2c1	·	27	-5	i	15	·
CCOC(=O)CCc1nc2ccccc2[nH]1	0.63	-7	0	i	2	·
Cc1ccc(CC(=O)Nc2ccc(F)c([N+](=O)[O-])c2)cc1C	-1.9	20	-6	i	1	·
O=C1C=CC(=O)C(C2=C3C(=O)N(CCc4ccccc4)CC(=O)N3CCC2)=C1	-3*	-7	3	i	2	0.051*
N#C/C(=C\c1ccccc1)C(=O)Nc1cc(S(=O)(=O)N2CCOCC2)ccc1N1CCCC1	·	-39	-5	i	1	0.056*
CCN(CC)S(=O)(=O)c1ccc(N2CCOCC2)c(NC(=O)C23CC4CC(CC(Cl)(C4)C2)C3)c1	-3.5*	-5	3	i	-4	0.061*
COc1ccc(-c2cc(-c3ccccc3)nc3ncnn23)cc1	0.77	i	-6	i	0	·
Cc1cc[n+]2n1CC(O)C2 (configuration not stated)	0.28	-9	·	i	·	·
CC(C)CCSc1nc2[nH]ncc2c(=O)[nH]1	1.1	-23	-1	i	-14	·
c1ccc(CCNc2nc(-c3ccccn3)nc3ccccc23)cc1	·	-5	·	i	·	?
COc1cc(/C=C2\SC(=Nc3ccccc3)N(CCc3c[nH]c4ccccc34)C2=O)ccc1OC(C)C(=O)O (configuration not stated)	·	-72	2	i	-13	·
C=CCN(C(=O)c1ccccn1)C(C(=O)NCc1ccccc1)c1ccccc1F (configuration not stated)	0.15	16	-5	i	3	·
COc1ccc(C2=C(SC)CC2=NC(C)(C)C)cc1	-4.7*	17	1	i	-4	0.046*
CC(C)(C)c1[nH]nc2c1C(c1ccsc1)C(C#N)=C(N)O2 (configuration not stated)	0.35	-23	-1	i	-5	·
C#CCOCCOCCOCCNc1nc(N2CCN(C(=O)[C@H](Cc3cc4ccccc4[nH]3)n3cc([C@@H](N)Cc4ccc(O)cc4)nn3)CC2)nc(N2CCN(C(=O)[C@H](Cc3cc4ccccc4[nH]3)n3cc([C@@H](N)CC(C)C)nn3)CC2)n1	·	-97	·	·	·	0.045*
C=CCn1c2ccccc2c2nnc(SCCCn3c(=O)[nH]c4ccccc43)nc21	·	28	-9	i	-23	0.065*
O=C(Cn1c(CO)nc2ccccc21)Nc1ccccc1Cl	-2.5*	-6	-3	i	13	0.062*
O=C(O)c1csc(N/N=C/c2ccc(Br)cc2)n1	1.4	-94	-5	i	46*	·
O=C(NCC1CCCO1)c1cccc(S(=O)(=O)NCc2ccccc2)c1 (configuration not stated)	-0.081	-18	-6	i	2	·
O=C(/C=C/c1cccc(O)c1)c1ccc(N2CCOCC2)cc1	·	-15	·	i	·	·
O=C1C(Cc2cccc([N+](=O)[O-])c2)SC(=Nc2ccccc2)N1c1ccccc1 (configuration not stated)	·	-5	-5	i	28	·
SMILES	ROMK mod	Calpain2 inh	HMGR II inh	HSV augment	Arbovirus inh	ROMK hit retest
O=C(O)CCC(=O)Nc1ccc(N2CCCCCC2)cc1	5.1*	3	2	·	12	0.075
O=C1N/C(=C/c2ccc(N3CCOCC3)o2)C(=O)N1c1ccccc1	-3.4*	-8	-4	i	-1	0.049*
CCCCOC(=O)c1ccc(NC(=O)COC(=O)CSc2nc(C)cc(C)n2)cc1	-3.1*	-1	-4	i	-3	0.079
Cc1cccc(NC(=O)CSc2nnc(NC(=O)c3ccc(S(=O)(=O)N4CCOCC4)cc3)s2)c1C	0.47	-10	-1	i	4	0.088
CCCCCCCCCCCC(=O)N1CC(=O)NC(=O)C1	·	23	·	i	·	·
CSc1nc(C)cc(OCC(=O)N/N=C/c2ccccc2O)n1	2.9*	-151	0	i	-27	0.081
CCOC(=O)c1nc(C)nc(Sc2n[nH]c(-c3cc(C(F)(F)F)cc(C(F)(F)F)c3)n2)c1C	-2.6	-18	·	i	·	·
O=C1C2C(c3cccc(/C=C/c4ccccc4)c3)CC=CC2C(c2ccc(C(F)(F)F)cc2)N1Cc1ccccc1 (configuration not stated)	·	-34	·	i	·	0.087
O=C(c1ccco1)N1CCN(S(=O)(=O)c2ccc(Oc3ccccc3)cc2)CC1	·	3	-2	i	1	0.067*
Cc1nc2ccc(NC(=O)c3cc([N+](=O)[O-])cc([N+](=O)[O-])c3Cl)cc2s1	·	-27	-12	i	-29	·
CCN(CC)C(=S)SC1CCCCN(C(=O)c2ccc(F)cc2)C1=O (configuration not stated)	-1.4	0	-4	i	2	·
Cn1nc(C(=O)OCC(=O)Nc2sccc2C(N)=O)c2ccccc2c1=O	·	-25	·	i	·	·
O=Cc1c(Cl)nc2ccccn2c1=O	-0.41	-22	·	i	·	·
COCCN(CC(=O)NC1CCCCC1)C(=O)/C=C/C(=O)c1ccc(OC)cc1O	-5*	-36	-1	i	0	0.053*
COc1ccc(OCC(O)Cn2c(=N)n(Cc3ccccc3)c3ccccc32)cc1 (configuration not stated)	-7*	21	2	i	-43	0.048*
Cc1ccc(NC(=O)c2nc(C)n(-c3ccc([N+](=O)[O-])cc3)n2)cc1	·	5	-6	i	22	?
CC(C)[C@H](NS(=O)(=O)c1ccccc1)C(=O)OCC(=O)N1N=C(c2ccc(Cl)cc2)CC1c1ccco1 (some centres not stated)	·	-23	0	i	-8	·
O=C(CN1CCN(c2nc(-c3ccccc3)cs2)CC1)NNC(=O)c1ccc(Br)cc1	·	14	2	i	-3	·
Cc1ccc(/C=C2/C(=O)ON=C2c2ccccc2)o1	·	-23	·	i	·	0.04*
CCOC(=O)Cn1c(=O)n(CC(=O)OCC)c2ccccc21	·	13	-5	i	-1	·
CCn1cc(C(=O)O)c(=O)c2cc(OC)ccc21	·	-12	-1	i	4	·
Nc1nc(Nc2ccccc2)sc1C(=O)c1ccccc1	·	9	·	i	·	?
O=C(/C=C/c1ccc(F)cc1)N1CCCc2ccccc21	-2.4*	36	-4	i	-5	?
Cc1ccc2cc(CN(Cc3nnnn3C3CCCCC3)CC3CCCO3)c(=O)[nH]c2c1 (configuration not stated)	·	-7	-2	i	-4	·
CCN(CC)C(=O)CCSc1nnc(-c2ccco2)o1	1.3	5	-1	i	-6	0.073
SMILES	ROMK mod	Calpain2 inh	HMGR II inh	HSV augment	Arbovirus inh	ROMK hit retest
CC(=O)N1C(=O)C(=C2C=C(C)OC(C)=C2)c2ccccc21	·	-72	-4	i	-9	0.062*
COc1ccc(C2N(Cc3ccccc3)CC(=O)N2/N=C(\C)c2ccccc2)cc1 (configuration not stated)	0.62	30	-3	i	2	·
CCOC(=O)c1ccc2nc(NC(=O)c3cccs3)sc2c1	·	-34	-2	i	6	0.074
O=C(Nc1nnc(C(F)(F)F)s1)c1ccc(Br)s1	-3*	-109	0	i	4	0.09
Cc1noc(C)c1CS(=O)(=O)c1ccc(Br)cc1	·	13	-2	·	-1	0.082
Cc1nnc(SCc2ccccc2)n1CC1CCCO1 (configuration not stated)	·	12	-4	i	2	·

Assay outcomes deposited in PubChem BioAssay by several laboratories.
